The sample as a whole holds a higher share of hits than the screen did.
VHR inh color = inhibitors of human VHR1 phosphatase (DUSP3); P51452; recombinant VHR phosphatase, colorimetric substrate read-out; inhibition, % at 20 µM; hit rate 0.7% among 50,000; in the data active = inhibition above about 60%
Target sequence (P51452 whole entry, looked up): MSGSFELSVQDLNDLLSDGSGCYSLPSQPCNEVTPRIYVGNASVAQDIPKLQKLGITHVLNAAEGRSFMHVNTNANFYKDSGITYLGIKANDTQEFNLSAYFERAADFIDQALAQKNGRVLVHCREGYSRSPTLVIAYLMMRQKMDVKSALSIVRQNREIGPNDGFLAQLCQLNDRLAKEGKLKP
Starred values were filed as active, the others as inactive.

Results for COc1ccc(N2C(=O)NC(=O)/C(=C/c3cn(CCOc4ccccc4OC)c4ccccc34)C2=O)cc1 ?
VHR inh color: -14.8

What do the screens show for `COc1ccc(-c2cc(C(=O)NCCc3ccccc3)c3ccccc3n2)c(OC)c1`?
VHR inh color: 102.4*

What do the screens show for `Cc1cc(=O)oc2cc(OCc3ccc(F)cc3)c(Cl)cc12`?
VHR inh color: -1.7

Results for O=C1CC(c2ccccc2)CC2=C1C(c1ccc(F)c(Br)c1)Nc1ccccc1N2 (configuration not stated) ?
VHR inh color: -5.7

Results for COc1ccc(/C=C2\C(=O)NN(c3ccccc3)C2=O)cc1O ?
VHR inh color: 3.5

Results for O=C(O)C(Cc1ccccc1)N1C(=O)/C(=C/c2ccc(Cl)cc2Cl)SC1=S (configuration not stated) ?
VHR inh color: 82.8*

How did Cn1ccnc1SCN1C(=O)c2ccccc2C1=O do in these assays?
VHR inh color: 4.6

Results for Cc1ccc(-c2csc(N)c2C(=O)OC(C)C)cc1C ?
VHR inh color: 83.9*

How did COc1cccc(-n2c(/C=C/c3c(C)[nH]c4ccccc34)nc3ccccc3c2=O)c1 do in these assays?
VHR inh color: 75.9*

How did O=C1C(=O)N(CN2CCCCC2)C2C=CC=CC12 (configuration not stated) do in these assays?
VHR inh color: -22.6

What do the screens show for `O=C(CSc1nnc(-c2ccc(Cl)cc2Cl)o1)NC1CCCCC1`?
VHR inh color: -30.0

What do the screens show for `CC(C)OC(=O)c1c(-c2ccccc2)csc1N`?
VHR inh color: 44.2

What do the screens show for `CCOc1ccc(N2C(=O)CC(N3CCC(C(N)=O)CC3)C2=O)cc1` (configuration not stated)?
VHR inh color: -20.9

How did CCOC(=O)c1c(C)[nH]c(/C=C(/C#N)C(N)=NCc2ccccc2)c1O do in these assays?
VHR inh color: 18.5

Results for CCC(CC)NCc1c[nH]c2ccccc12 ?
VHR inh color: -12.0

Results for O=C1OC(c2ccccc2)=C/C1=C/c1ccc(-c2ccc([N+](=O)[O-])cc2Br)o1 ?
VHR inh color: -0.3

How did COc1ccc(N2C(=O)/C(=C/c3ccc(-c4cc(C(=O)O)ccc4Cl)o3)C(=O)NC2=S)cc1 do in these assays?
VHR inh color: -8.0

Results for O=C(O)C1Nc2ccc([N+](=O)[O-])cc2C2C=CCC12 (configuration not stated) ?
VHR inh color: 96.5*

Results for COC(=O)c1ccc(COc2cc3oc(=O)cc(-c4ccccc4)c3cc2Cl)cc1 ?
VHR inh color: 97.9*

What do the screens show for `O=C(/C=C/c1ccco1)Nc1ccc(O)c(-c2nc3ccccc3o2)c1`?
VHR inh color: 17.5

How did CC1=C(C(=O)OCc2ccccc2)C(c2c(F)cccc2Cl)CC(=O)N1 (configuration not stated) do in these assays?
VHR inh color: 112.1*

What do the screens show for `O=C1c2ccccc2C(=O)N1c1cccc(S(=O)(=O)N2CCCCC2)c1`?
VHR inh color: -29.6

How did Cc1cc(C)cc(CC2CC(=O)N(c3ccc(Br)cc3)C2=O)c1 (configuration not stated) do in these assays?
VHR inh color: -6.9

Results for COC(=O)COc1ccc2c(=O)c(Oc3ccccc3Br)c(C(F)(F)F)oc2c1 ?
VHR inh color: -0.4

Results for O=c1c2ccccc2[nH]c(=S)n1Cc1ccccc1 ?
VHR inh color: -7.7

What do the screens show for `Cc1cc([N+](=O)[O-])ccc1-c1ccc(/C=C2/C(=O)NC(=S)N(c3ccc(Cl)cc3)C2=O)o1`?
VHR inh color: 45.6

How did N#C/C(=C/c1ccccc1F)C(=O)Nc1cccc(Br)c1 do in these assays?
VHR inh color: 2.3

How did CCOc1ccc(N2C(=O)CC(N3CCC(C(N)=O)(N4CCCCC4)CC3)C2=O)cc1 (configuration not stated) do in these assays?
VHR inh color: -35.5

What do the screens show for `Cc1[nH]c2ccccc2c1/C=C/c1nc2ccccc2c(=O)n1C`?
VHR inh color: -2.9

What do the screens show for `O=C1NC(=O)N(c2ccccc2F)C(=O)/C1=C/c1ccc(-c2cc(C(=O)O)ccc2Cl)o1`?
VHR inh color: 17.7

What do the screens show for `COc1cccc(/C=C2/N=C(c3ccc(NC(C)=O)cc3)OC2=O)c1`?
VHR inh color: -0.9

What do the screens show for `COc1ccccc1NC(=O)c1c(NC(=O)C(C)(C)C)sc2c1CCCC2`?
VHR inh color: -6.5

Results for COc1ccc(-c2cc(C(=O)NCCc3ccccc3)c3ccccc3n2)cc1OC ?
VHR inh color: -12.4

Results for Cc1ccc(/C=N/N=C2\NC(=O)C(C)S2)cc1 (configuration not stated) ?
VHR inh color: -0.9

What do the screens show for `O=C1CC(c2ccccc2)CC2=C1C(c1c(F)cccc1Cl)Nc1ccccc1N2` (configuration not stated)?
VHR inh color: 115.1*

What do the screens show for `NC1=NC(=O)/C(=C\c2ccc(-c3ccc([N+](=O)[O-])cc3)o2)S1`?
VHR inh color: 77.0*

What do the screens show for `CN1CCN(c2ccc([N+](=O)[O-])c(NCCOc3ccc(C(C)(C)C)cc3)c2)CC1`?
VHR inh color: -24.0

Results for Cc1ccccc1OCC(=O)Nc1ccc(Cl)cc1Cl ?
VHR inh color: -7.2

Results for O=c1oc2cc(OCc3ccccc3F)ccc2c2ccccc12 ?
VHR inh color: -6.9

How did Cc1c(Cc2ccccc2)c(=O)oc2cc(OCC(=O)C(C)(C)C)ccc12 do in these assays?
VHR inh color: -1.8

Compound activity as filed in PubChem BioAssay.
